“And” between values parts separate entries of the source, which are not always exact repeats. Equal values may be shown once. The source made the active and inactive calls.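 How the source made its calls, unless noted: active means compounds whose cell count with miR-34 switched on is under 0.7 times the count with it off; inactive means the rest.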
How the values were obtained:
[1] = viability loss with induced miR-34 in A549 – imaging, A549 dox-inducible miR-34, nuclei and caspase counts, primary screen (AID 1347080); conditions: A549 miR-34 inducible, Hoechst nuclei count, 48 h; further: test concentration not given here
[2] = MELAS cybrid and Rieske KO viability enhancers – cell-based, MELAS cybrids, Rieske KO mouse fibroblasts, CellTiter-Glo, primary screen (AID 1508586;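 active means mean z-score across replicates of 1.96 or higher in either the MELAS or the Rieske mutant cell line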;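 further: test concentration not given here; z relative to plate mean and SD of compound and empty wells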); conditions: low glucose
[3] = galactose survival enhancers in mitochondrial complex I cybrids – cell-based, galactose medium, ATP luminescence, primary screen (AID 1645843;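 active means z-score of at least 1.8 in each of two replicates, scored against plate mean and spread of sample wells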;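 further: positive z means more ATP and so rescue of galactose-driven cybrid death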); conditions: complex I mutant cybrid cells, 72 h, stronger effect = higher value
[4] = stronger effect = lower value, cell number ratio, induced over uninduced
[5] = measured here: relative caspase fold change +Dox/-Dox
[6] = measured here: total cells with miR-34 induction, stronger effect = lower value
[7] = measured here: total cells without miR-34 induction
[8] = MELAS cybrid survival, CellTiter-Glo 48 h, stronger effect = higher value
[9] = Rieske KO mouse fibroblast survival, CellTiter-Glo 72 h

Row | Structure (SMILES) | fold change [1, 4] | fold change [1, 5] | cell count [1, 6] | cell count [1, 7] | z-score [2, 8] | z-score [2, 9] | z-score [3]
1 | COc1cc2c(cc1-c1nnc3ccccn13)OCO2 | 0.908 (inactive) | 2.79 | 8030 | 8840 | 0.597 (inactive) | -0.284 | -0.465 (inactive)
2 | CCOC(=O)C(CCc1ccccc1)NC(C)C(=O)N1C(C(=O)O)CC2CCCC21 (centres undefined) | 0.892 (inactive) and 0.893 (inactive) | 1.7 and 1.12 | 8500 and 7970 | 9530 and 8920 | -0.00441 (inactive) | 0.321 | 0.52 (inactive)
3 | CSc1ccccc1C(=O)N1CCc2[nH]nc(COc3ccccc3)c2C1 | 0.941 (inactive) | 0.435 | 8390 | 8920 | -0.515 (inactive) | 0.374 | 1.12 (inactive)
4 | O=C(O)c1ccccc1C(=O)O | 0.874 (inactive) | 0.755 | 8620 | 9850 | -0.0339 (inactive) | -0.338 | 0.455 (inactive)
5 | Cc1cc(-c2csc(Nc3ccc(C(=O)O)c(O)c3)n2)ccc1F | 0.849 (inactive) | 0.325 | 8200 | 9650 | 2.38 (active) | -0.525 | 1.02 (inactive)
6 | Nc1ncccc1OCc1ccccc1 | 0.764 (inactive) | 0.403 | 7870 | 10300 | -0.968 (inactive) | -0.912 | -0.165 (inactive)
7 | Cc1ncsc1-c1ccn(CC(=O)Nc2ccnn2Cc2cccs2)n1 | 0.798 (inactive) | 1.89 | 6540 | 8190 | -0.383 (inactive) | -0.375 | -0.525 (inactive)
8 | Cc1cc(C(=O)Nc2ccc3c(c2)CC(=O)N3)c(C)o1 | 0.929 (inactive) | 1.42 | 9120 | 9820 | -0.11 (inactive) | -0.503 | -0.465 (inactive)
9 | Cc1nsc(NC(=O)N[C@@H]2CCCC[C@H]2c2ccccc2)n1 | 0.821 (inactive) | 1.15 | 7510 | 9150 | 0.535 (inactive) | -0.546 | 1.12 (inactive)
10 | O=S(=O)(O)c1cccc2cccc(Nc3ccccc3)c12 | 0.946 (inactive) | 0.486 | 8990 | 9500 | -0.258 (inactive) | -0.0194 | 0.715 (inactive)
11 | Cc1nc(CCNC(=O)Nc2nnc(-c3cccs3)s2)sc1C | 0.877 (inactive) | 1.44 | 7610 | 8680 | -0.443 (inactive) | -0.248 | 0.645 (inactive)
12 | CC(=O)N1CCCC(Cn2cnc3scc(-c4cc(C)ccc4C)c3c2=O)C1 (centres undefined) | 0.917 (inactive) | 1.14 | 8240 | 8990 | -0.328 (inactive) | -0.378 | 0.155 (inactive)
13 | CNc1ccnc(-c2cnn(CC(=O)Nc3cc(C)nn3C)c2)n1 | 0.867 (inactive) | 1.09 | 8660 | 9980 | -0.389 (inactive) | -1.16 | -0.515 (inactive)
14 | COc1cc(Cn2cnc3nccnc3c2=O)cc(OC)c1 | 0.919 (inactive) | 2.53 | 9000 | 9790 | -0.417 (inactive) | -0.582 | -0.515 (inactive)
15 | O=C(Nc1ccccc1)c1ccn[nH]1 | 0.856 (inactive) | 0.232 | 7620 | 8910 | -0.292 (inactive) | 0.207 | 0.49 (inactive)
16 | Cc1cc(C)n(CCCNc2ncc(C)c(-c3cnn(C)c3)n2)n1 | 0.893 (inactive) | 1.21 | 8360 | 9370 | -0.406 (inactive) | 0.144 | -0.54 (inactive)
17 | Cc1cc(-c2cnn(C)c2)nc(N)n1 | 0.853 (inactive) | 1.79 | 8800 | 10300 | -0.132 (inactive) | -0.642 | -0.56 (inactive)
18 | O=C(O)c1cccnc1Nc1ccc(Cl)cc1 | 1.17 (inactive) | 0.619 | 5660 | 4840 | -0.775 (inactive) | -0.287 | 0.845 (inactive)
19 | CCOc1cc(CC(=O)NC(CC(C)C)c2ccccc2N2CCCCC2)ccc1C(=O)O (centres undefined) | 0.993 (inactive) and 0.919 (inactive) | 2 and 0.721 | 8780 and 7660 | 8840 and 8340 | -0.382 (inactive) | 0.561 | 1.65 (inactive)
20 | CC(C)(CCl)C(=O)Nc1ccc(C(F)(F)F)cc1 | 0.859 (inactive) | 1.51 | 8340 | 9720 | 0.804 (inactive) | 0.128 | 0.14 (inactive)
21 | CN(C)CCC=C1c2ccccc2COc2ccc(CC(=O)O)cc21 | 0.912 (inactive) and 0.919 (inactive) | 1.41 and 0.942 | 9480 and 9680 | 10400 and 10500 | -0.314 (inactive) | 0.569 | 1.25 (inactive)
22 | CC(C)n1ncc(NC(=O)Cn2ccc(-c3ccc(C(F)(F)F)cc3)n2)n1 | 0.965 (inactive) | 1.03 | 5250 | 5440 | 1.15 (inactive) | -0.0246 | 0.42 (inactive)
23 | Cc1ccc2c(C(=O)N3C[C@H]4CC[C@H]3C4)cc(-c3cnn(C(C)(C)C)c3)nc2c1 | 0.854 (inactive) | 1.66 | 6940 | 8130 | -0.72 (inactive) | 0.542 | 1.56 (inactive)
24 | NC(=O)c1c(NC(=O)C2CC2)sc2c1CCCC2 | 0.825 (inactive) | 0.622 | 7330 | 8890 | -0.327 (inactive) | 0.409 | 0.65 (inactive)

Row | Structure (SMILES) | fold change [1, 4] | fold change [1, 5] | cell count [1, 6] | cell count [1, 7] | z-score [2, 8] | z-score [2, 9] | z-score [3]
25 | O=C(O)C=Cc1ccccc1O | 0.911 (inactive) | 0.83 | 8740 | 9590 | 0.0698 (inactive) | 0.0548 | 0.245 (inactive)
26 | NC(N)=NCC(=O)O | 0.926 (inactive) | 0.467 | 8690 | 9380 | 0.863 (inactive) | 0.0822 | 0.15 (inactive)
27 | CCOc1ccc(C=C2NCCc3cc(OCC)c(OCC)cc32)cc1OCC | 0.846 (inactive) | 0.801 | 4950 | 5850 | -1.41 (inactive) | -0.0245 | -2.65 (inactive)
28 | COc1ccccc1-c1ccc(C(=O)O)o1 | 0.892 (inactive) | 0.465 | 8930 | 10000 | -1.1 (inactive) | 0.506 | 1.07 (inactive)
29 | CCn1cnc(NC(=O)N(C)Cc2cccc3ncccc23)n1 | 0.944 (inactive) | 1.82 | 9300 | 9840 | -0.163 (inactive) | -0.316 | -0.465 (inactive)
30 | COc1cc(F)c(-c2nc3c(cnn3Cc3cccs3)[nH]2)c(F)c1 | 0.818 (inactive) | 1.31 | 6350 | 7760 | -0.593 (inactive) | -0.339 | 2.49 (active)
31 | O=C1CN(C(=O)Nc2nncs2)CCN1Cc1cccc(F)c1 | 0.896 (inactive) | 1.07 | 9320 | 10400 | 0.315 (inactive) | -0.441 | -0.53 (inactive)
32 | COc1cccc(OC)c1-c1ccc(C(=O)Nc2cccnc2)o1 | 0.893 (inactive) | 2.2 | 7930 | 8880 | 0.0755 (inactive) | 0.502 | -0.555 (inactive)
33 | Cc1cc(C)nc(-c2cnn(CC(=O)Nc3cnn(C)n3)c2)n1 | 0.881 (inactive) | 1.67 | 8470 | 9620 | 0.0131 (inactive) | -0.562 | -0.525 (inactive)
34 | COc1ccc(CN2CCN(c3ncnc4sccc34)CC2=O)cc1 | 0.842 (inactive) | 1.22 | 5020 | 5960 | -0.496 (inactive) | -0.343 | 0.64 (inactive)
35 | O=c1cc(-c2ccccc2)oc2ccccc12 | 0.858 (inactive) | 0.735 | 7170 | 8370 | 2.28 (active) | 0.116 | 1.36 (inactive)
36 | O=C(COc1ccc(Cl)cc1)Nc1ccccc1C(=O)O | 0.906 (inactive) | 0.574 | 8240 | 9090 | -0.363 (inactive) | -0.206 | 0.885 (inactive)
37 | Nc1ncc(Cc2ccccc2)s1 | 0.906 (inactive) | 0.514 | 8010 | 8850 | -0.355 (inactive) | -0.511 | -0.26 (inactive)
38 | O=C(Nc1c[nH]c2ccccc12)c1cc(-c2ccc(F)cc2)n[nH]1 | 0.84 (inactive) | 1.42 | 7140 | 8510 | -0.224 (inactive) | 0.73 | -0.56 (inactive)
39 | C=CCNC(=O)c1cccnc1-c1ccc(OC)c2ncccc12 | 0.914 (inactive) | 1.9 | 9130 | 9990 | -0.163 (inactive) | -0.219 | -0.545 (inactive)
40 | O=C(O)c1ccc2ccccc2n1 | 0.876 (inactive) | 0.492 | 7890 | 9000 | -1.05 (inactive) | -0.692 | 0.485 (inactive)
41 | COc1cccc(-n2cc(-c3ccnc(NCCc4cnc[nH]4)n3)cn2)c1 | 0.891 (inactive) | 1.29 | 7850 | 8810 | -0.718 (inactive) | 0.696 | 1.87 (inactive)
42 | CC(C)C(=O)N1CCC(CNC(=O)c2ccno2)CC1 | 0.927 (inactive) | 0.833 | 9650 | 10400 | 0.208 (inactive) | 0.293 | -0.57 (inactive)
43 | O=C1CN(c2ncnc3nc[nH]c23)CCN1Cc1cccc(F)c1 | 0.802 (inactive) | 2.49 | 7800 | 9720 | -0.258 (inactive) | -0.742 | -0.53 (inactive)
44 | Cc1ccccc1-n1cc(-c2ccnc(NCCC3(O)CCN(C)CC3)n2)cn1 | 0.797 (inactive) | 1.49 | 8470 | 10600 | 0.152 (inactive) | -0.0851 | -0.43 (inactive)
45 | Cc1cc(NC(=O)Cn2ccc(-c3ncnn3C)n2)n(C2CCCCC2)n1 | 0.953 (inactive) | 1.19 | 9860 | 10400 | 0.129 (inactive) | -0.435 | -0.55 (inactive)
46 | Cc1nsc(NC(=O)N(C)Cc2cn[nH]c2-c2ccc(F)cc2)n1 | 0.916 (inactive) | 0.879 | 9230 | 10100 | 0.225 (inactive) | -0.278 | -0.49 (inactive)
47 | CCCn1ncc(-c2ccnc(NC3CC(C)(C)NC(C)(C)C3)n2)c1C | 0.919 (inactive) | 0.965 | 8450 | 9200 | 0.278 (inactive) | 0.593 | 0.33 (inactive)
